From the supplement of paper PMC11732987, “Enantioselective OTUD7B fragment discovery through chemoproteomics screening and high-throughput optimisation” (Communications Chemistry, 2025)

Legend:
Assay in all cases: log2 ratio of Biotin-Ahx-Ub-VS probe labelling (fragment/DMSO); higher = less target engagement (more negative = stronger competition), active = hit call of the paper (q ≤ 0.05, log2 ratio ≤ -1)
Conditions in all cases: compound concentration: 200 uM; treatment time: 3 h
[1] = target: T1, OTUD6B (UniProt Q8N6M0)
T1 sequence (whole entry): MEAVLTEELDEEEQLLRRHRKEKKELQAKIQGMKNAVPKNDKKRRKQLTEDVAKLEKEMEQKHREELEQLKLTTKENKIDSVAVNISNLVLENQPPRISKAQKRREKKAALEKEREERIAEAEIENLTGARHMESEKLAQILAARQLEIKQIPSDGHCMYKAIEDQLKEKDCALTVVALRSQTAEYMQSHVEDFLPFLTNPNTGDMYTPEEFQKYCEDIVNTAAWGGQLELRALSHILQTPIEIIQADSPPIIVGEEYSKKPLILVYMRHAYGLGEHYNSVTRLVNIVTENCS
Outline: (§1)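 The table lists average log2 ratios of fragment over vehicle, from an unpaired t-test on global-median-normalised Spectronaut label-free quantities. Proteins with ≥2 unique peptides were used. Samples were HEK293T lysate (495 µg) treated in triplicate with fragment at 200 µM or vehicle for 3 h, then with Biotin-Ahx-Ub-VS (0.5 µM final) for 1 h, with labelled DUBs NeutrAvidin-enriched and run by diaPASEF LC-MS/MS.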

[2] = target: T2, OTUD7B (UniProt Q6GQQ9)
T2 sequence (whole entry): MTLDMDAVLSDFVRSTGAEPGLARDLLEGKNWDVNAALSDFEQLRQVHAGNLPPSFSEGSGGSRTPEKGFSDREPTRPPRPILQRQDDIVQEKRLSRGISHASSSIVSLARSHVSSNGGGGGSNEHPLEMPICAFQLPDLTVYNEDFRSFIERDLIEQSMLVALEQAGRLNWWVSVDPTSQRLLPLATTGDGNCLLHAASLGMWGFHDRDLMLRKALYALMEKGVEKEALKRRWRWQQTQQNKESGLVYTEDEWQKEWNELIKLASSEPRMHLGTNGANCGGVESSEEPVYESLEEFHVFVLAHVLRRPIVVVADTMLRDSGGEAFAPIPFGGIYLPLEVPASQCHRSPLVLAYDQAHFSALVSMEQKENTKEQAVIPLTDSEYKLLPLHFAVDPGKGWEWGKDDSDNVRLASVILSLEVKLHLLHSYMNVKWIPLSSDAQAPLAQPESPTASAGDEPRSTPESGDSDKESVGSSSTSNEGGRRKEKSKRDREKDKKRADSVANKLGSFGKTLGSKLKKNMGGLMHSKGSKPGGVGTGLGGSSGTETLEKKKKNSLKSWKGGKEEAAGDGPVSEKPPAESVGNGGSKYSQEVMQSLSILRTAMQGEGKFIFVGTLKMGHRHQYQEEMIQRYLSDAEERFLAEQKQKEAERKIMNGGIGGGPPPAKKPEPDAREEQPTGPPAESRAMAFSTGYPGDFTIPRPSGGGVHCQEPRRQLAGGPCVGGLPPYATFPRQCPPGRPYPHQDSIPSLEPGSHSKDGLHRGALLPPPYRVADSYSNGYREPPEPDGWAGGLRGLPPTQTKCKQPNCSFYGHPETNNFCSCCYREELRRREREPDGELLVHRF
Outline: as §1

[3] = target: PRPF8 (UniProt Q6P2Q9)
Outline: as §1

[4] = target: T3, PSMD7 (UniProt P51665)
T3 sequence (whole entry): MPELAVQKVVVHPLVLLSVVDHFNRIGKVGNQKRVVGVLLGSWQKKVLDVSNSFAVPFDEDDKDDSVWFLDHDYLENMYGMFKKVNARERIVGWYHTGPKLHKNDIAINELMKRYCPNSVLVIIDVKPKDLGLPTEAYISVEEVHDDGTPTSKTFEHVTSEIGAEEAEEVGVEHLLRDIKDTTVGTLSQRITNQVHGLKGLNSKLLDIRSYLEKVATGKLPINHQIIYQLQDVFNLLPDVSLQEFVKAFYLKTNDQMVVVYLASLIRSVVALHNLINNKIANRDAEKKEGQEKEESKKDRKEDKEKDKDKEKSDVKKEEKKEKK
Outline: as §1

[5] = target: UCHL1 (UniProt P09936)
Sequence of UCHL1 (P09936 whole entry, looked up): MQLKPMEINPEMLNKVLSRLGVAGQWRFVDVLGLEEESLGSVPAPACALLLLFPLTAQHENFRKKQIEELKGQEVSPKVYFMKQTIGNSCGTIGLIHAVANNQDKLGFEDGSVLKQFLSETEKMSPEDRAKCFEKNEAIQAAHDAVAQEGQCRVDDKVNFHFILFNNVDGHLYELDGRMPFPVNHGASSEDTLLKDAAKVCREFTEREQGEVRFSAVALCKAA
Outline: as §1

[6] = target: T4, UCHL3 (UniProt P15374)
T4 sequence (whole entry): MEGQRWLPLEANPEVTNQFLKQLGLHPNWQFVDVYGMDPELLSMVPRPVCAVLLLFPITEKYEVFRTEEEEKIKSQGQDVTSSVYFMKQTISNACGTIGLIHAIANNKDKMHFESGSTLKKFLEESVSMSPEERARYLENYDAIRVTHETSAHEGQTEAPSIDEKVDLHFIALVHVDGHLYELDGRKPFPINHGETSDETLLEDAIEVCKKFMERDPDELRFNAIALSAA
Outline: as §1

[7] = target: T5, UCHL5 (UniProt Q9Y5K5)
T5 sequence (whole entry): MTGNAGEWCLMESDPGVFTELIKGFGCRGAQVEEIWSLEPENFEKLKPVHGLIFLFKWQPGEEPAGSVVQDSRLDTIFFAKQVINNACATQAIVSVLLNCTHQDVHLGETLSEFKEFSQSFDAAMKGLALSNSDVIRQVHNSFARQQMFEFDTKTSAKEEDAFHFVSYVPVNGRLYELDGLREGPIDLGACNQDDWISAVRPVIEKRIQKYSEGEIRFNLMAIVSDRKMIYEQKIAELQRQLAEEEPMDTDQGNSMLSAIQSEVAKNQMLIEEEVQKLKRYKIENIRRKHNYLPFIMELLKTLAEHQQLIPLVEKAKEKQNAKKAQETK
Outline: as §1

[8] = target: USP10 (UniProt Q14694)
Sequence of USP10 (Q14694 whole entry): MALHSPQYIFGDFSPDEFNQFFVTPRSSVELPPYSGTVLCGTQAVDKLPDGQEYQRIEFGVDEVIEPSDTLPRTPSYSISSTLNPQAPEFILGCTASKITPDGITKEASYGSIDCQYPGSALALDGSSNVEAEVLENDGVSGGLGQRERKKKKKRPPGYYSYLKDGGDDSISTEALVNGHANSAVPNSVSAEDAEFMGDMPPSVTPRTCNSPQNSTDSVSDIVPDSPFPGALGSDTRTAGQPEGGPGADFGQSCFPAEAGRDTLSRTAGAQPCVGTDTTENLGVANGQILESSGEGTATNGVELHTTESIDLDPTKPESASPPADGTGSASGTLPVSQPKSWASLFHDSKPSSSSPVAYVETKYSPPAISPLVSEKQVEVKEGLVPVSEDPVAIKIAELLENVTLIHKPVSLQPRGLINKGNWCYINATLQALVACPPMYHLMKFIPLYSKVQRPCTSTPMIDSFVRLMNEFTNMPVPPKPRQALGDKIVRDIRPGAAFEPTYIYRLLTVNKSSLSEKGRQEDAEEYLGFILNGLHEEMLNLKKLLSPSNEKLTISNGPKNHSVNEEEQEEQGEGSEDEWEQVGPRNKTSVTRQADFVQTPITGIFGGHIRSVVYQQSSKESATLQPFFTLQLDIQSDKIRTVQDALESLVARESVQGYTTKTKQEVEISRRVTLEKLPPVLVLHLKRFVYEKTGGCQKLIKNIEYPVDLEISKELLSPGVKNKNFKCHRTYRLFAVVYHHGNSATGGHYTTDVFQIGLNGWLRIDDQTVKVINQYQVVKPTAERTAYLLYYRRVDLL
Outline: as §1

[9] = target: T6, USP15 (UniProt Q9Y4E8)
T6 sequence (whole entry): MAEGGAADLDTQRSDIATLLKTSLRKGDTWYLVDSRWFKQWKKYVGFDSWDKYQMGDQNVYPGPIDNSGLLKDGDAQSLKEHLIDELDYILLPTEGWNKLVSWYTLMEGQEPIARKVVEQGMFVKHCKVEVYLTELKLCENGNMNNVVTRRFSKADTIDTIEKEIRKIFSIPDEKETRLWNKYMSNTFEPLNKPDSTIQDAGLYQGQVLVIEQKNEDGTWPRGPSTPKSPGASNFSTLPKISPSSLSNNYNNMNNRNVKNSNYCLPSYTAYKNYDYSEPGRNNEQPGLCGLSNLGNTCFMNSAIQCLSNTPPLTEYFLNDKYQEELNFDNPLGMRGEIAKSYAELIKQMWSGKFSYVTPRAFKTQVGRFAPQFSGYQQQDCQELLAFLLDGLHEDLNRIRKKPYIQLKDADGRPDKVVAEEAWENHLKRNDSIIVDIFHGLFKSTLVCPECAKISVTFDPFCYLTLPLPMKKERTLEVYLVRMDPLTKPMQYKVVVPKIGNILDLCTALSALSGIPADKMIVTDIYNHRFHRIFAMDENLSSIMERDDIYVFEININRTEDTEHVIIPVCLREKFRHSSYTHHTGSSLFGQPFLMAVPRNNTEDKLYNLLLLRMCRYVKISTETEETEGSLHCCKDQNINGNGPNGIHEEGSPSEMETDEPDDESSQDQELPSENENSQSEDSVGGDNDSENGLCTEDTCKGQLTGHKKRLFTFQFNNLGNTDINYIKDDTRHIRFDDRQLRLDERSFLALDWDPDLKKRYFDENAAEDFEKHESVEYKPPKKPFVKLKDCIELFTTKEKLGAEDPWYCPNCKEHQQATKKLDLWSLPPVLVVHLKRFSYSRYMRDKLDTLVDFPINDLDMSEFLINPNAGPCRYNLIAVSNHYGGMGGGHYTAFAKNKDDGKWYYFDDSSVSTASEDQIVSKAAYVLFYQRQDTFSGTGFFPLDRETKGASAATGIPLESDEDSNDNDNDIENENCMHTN
Outline: as §1

[10] = target: USP16 (UniProt Q9Y5T5)
Sequence of USP16 (Q9Y5T5 whole entry, looked up): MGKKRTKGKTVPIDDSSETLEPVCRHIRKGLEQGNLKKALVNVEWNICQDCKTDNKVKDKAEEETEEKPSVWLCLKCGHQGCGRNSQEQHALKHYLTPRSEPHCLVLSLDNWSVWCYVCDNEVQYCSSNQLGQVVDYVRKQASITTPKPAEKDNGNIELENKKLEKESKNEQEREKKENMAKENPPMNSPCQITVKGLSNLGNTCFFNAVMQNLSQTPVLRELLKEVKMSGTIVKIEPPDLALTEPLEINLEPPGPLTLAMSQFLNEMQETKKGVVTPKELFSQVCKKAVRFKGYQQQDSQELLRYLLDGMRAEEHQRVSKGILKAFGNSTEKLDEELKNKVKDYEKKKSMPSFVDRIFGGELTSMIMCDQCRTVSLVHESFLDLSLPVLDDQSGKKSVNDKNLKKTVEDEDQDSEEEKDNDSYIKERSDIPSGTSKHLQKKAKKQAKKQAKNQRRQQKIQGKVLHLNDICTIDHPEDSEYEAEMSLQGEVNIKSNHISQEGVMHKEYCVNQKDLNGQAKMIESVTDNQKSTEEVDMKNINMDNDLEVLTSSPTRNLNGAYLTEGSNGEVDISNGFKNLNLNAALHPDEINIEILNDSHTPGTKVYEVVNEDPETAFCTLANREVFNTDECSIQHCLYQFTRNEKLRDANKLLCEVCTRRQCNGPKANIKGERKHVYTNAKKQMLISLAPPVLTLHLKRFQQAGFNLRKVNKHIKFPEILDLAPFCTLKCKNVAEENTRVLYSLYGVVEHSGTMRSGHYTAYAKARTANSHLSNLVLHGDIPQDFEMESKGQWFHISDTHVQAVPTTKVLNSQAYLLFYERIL
Outline: as §1

Measured: log2 ratio of Biotin-Ahx-Ub-VS probe labelling

COc1ccc(Cl)cc1NC(=O)CCl
active: [2] -1.29 | [5] -1.01
inactive: [1] -0.594 | [3] -0.0117 | [4] -0.241 | [6] -0.0348 | [7] -0.501 | [8] -0.263 | [9] -0.674 | [10] -0.286
